This is an account of results in PubChem BioAssay (NCATS).

Molecules are shown by their SMILES. Inconclusive results are not listed. Entries that show only a call come without a potency. Active and inactive are the calls of the source. The call rests on the fitted dose curve; in most records, active means well fitted inhibition curve with a large enough effect; inconclusive means small, poorly fitted or top-dose-only effect; inactive means flat fitted curve, though single readings scatter.

In this test the test system is PC15. The test can be described thus: qHTS profiling for inhibitors of Plasmodium falciparum proliferation (AID 504749). Further: nearly all actives have a fitted effect of over 60% in size. The conditions noted are these: P. falciparum in erythrocytes, SYBR Green DNA, 72 h; series mostly up to 28.7 µM. Summed up: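 Fluorescence of SYBR Green-bound parasite DNA, read at 485/535 nm, served as the growth measure. Infected erythrocytes were cultured with compound 72 h; artemisinin (0.29 uM) and DMSO wells defined the normalization range.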
Regarding `CCC(CC)(CC(=O)Nc1cccc(/C=C/c2nc(C3CCC3)cs2)c1)C(=O)O`, the Potency result is “inactive”.

Regarding `CN1CCN(C2=Nc3cc(F)ccc3Cc3ccccc32)CC1`, the Potency result is “inactive”.

Consider `COc1ccc(C(=O)c2ccccc2O)c(O)c1`, for which the Potency result was “inactive”.

As to `C#C[C@]1(OC(C)=O)CC[C@H]2[C@@H]3CCC4=C/C(=N/O)CC[C@@H]4[C@H]3CC[C@@]21CC`, the Potency entry was “inactive”.

In the case of `CN(C)CCN1C(=O)c2ccccc2N(C)c2ccccc21`, the Potency result was “inactive”.

On to `Cc1ncc(CO)c(C=O)c1O`, for which the Potency entry was “inactive”.

For `CC(C)[N+](C)(C)CC(O)COc1cccc2ccccc12` (stereo not drawn), the Potency entry is “inactive”.

Take `CC(=O)O[C@H]1C[C@@H]2CC[C@@H]3[C@H](CC[C@@]4(C)[C@H]3C[C@H]([N+]3(C)CCCCC3)[C@@H]4OC(C)=O)[C@@]2(C)C[C@@H]1N1CCCCC1`: the Potency entry is “inactive”.

For `O=C(O)CCc1nc2ccccc2[nH]1`, the Potency entry was “inactive”.

On to `CCNC(=O)NCc1cccc(Cl)c1`, for which the Potency result was “inactive”.

As to `CCOc1ccccc1OCCN[C@H](C)Cc1ccc(OC)c(S(N)(=O)=O)c1`, the Potency result is “inactive”.

With `CCOC(=O)Nc1ccc2c(c1)N(C(=O)CCN1CCOCC1)c1ccccc1S2`, the Potency result is “inactive”.

For `CC[N+](C)(CC)CCOC(=O)C(O)(c1ccccc1)C1CCCCC1` (stereo not drawn), the Potency result was “inactive”.

Consider `CC(C)=CCOc1ccc(/C=C/C(=O)c2ccc(OCC=C(C)C)cc2OCC(=O)O)cc1`, for which the Potency entry was “inactive”.

In the case of `CCC(C(=O)OCCOCCN(CC)CC)c1ccccc1` (stereo not drawn), the Potency result is “inactive”.

Consider `NC(=O)C1(N2CCCCC2)CCN(CCCC(=O)c2ccc(F)cc2)CC1`, for which the Potency result is “inactive”.

Regarding `CN1CCN(C2=Nc3ccccc3Sc3ccc(Cl)cc32)CC1`, the Potency entry was “inactive”.

Consider `O=S(c1cc(Cl)cc(Cl)c1O)c1cc(Cl)cc(Cl)c1O`, for which the Potency entry was “inactive”.
